Screening results as filed in PubChem.
Rows were chosen to be rich in hits. Some 6.5% of all compounds tested hit in one or more screens of this group.
TGFb inhibitor: qHTS for Inhibitors of TGF-b; Potency, µM (series often up to 46.1 µM), for the others: top-dose activity, negative = inhibition, most hits filed as inhibitors; HepG2 CAGA-GFP TGF-b/SMAD3 reporter, GFP fluorescence, 18 h; TGF-beta stimulated, 500 pg/mL final; actives 1.2% (n = 410,000); AID 588855, 2011; also: potency is read from the fitted curve at half-maximal effect; % is scaled to controls: 0 for no effect and ±100 for the full control effect; nearly all actives have a fitted effect of over 65% in size
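TGF-beta reporter screen: HEPG2 CAGA-GFP, 1% FBS, 500 pg/mL TGF-beta final, 18 h; per-cell GFP summed per well; curves fitted and categorized by class.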
IL1B secr inh: qHTS for Inhibitors of Inflammasome Signaling: IL-1-beta AlphaLISA Primary Screen | THP-1 LPS/ATP IL-1B secretion, AlphaLISA, 16 h; active compounds read low | activity change, % at 57.5 µM | actives 4.7% (n = 360,000) | AID 743279, 2014; in the data active = activity change below about -50%; inconclusive = mostly about -30% to -49%; also: % is scaled to controls: 0 for no effect and ±100 for the full control effect
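Secreted IL-1B measured by AlphaLISA bead assay after 16 h compound exposure of THP-1 cells; compounds (final up to 57.5 uM) added 1 h before LPS (250 ng/mL) and ATP (1.25 mM) stimulation; lower signal means less secretion.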
HT1080NT lethal: qHTS for induction of synthetic lethality in tumor cells producing 2HG: qHTS for the HT-1080-NT fibrosarcoma cell line. HT-1080-NT fibrosarcoma viability, CellTiter-Glo ATP luminescence, 48 h. Potency, µM (titrated, usually from 46.1 µM), inactives show at the top dose activity, negative = less viability, hits mostly cytotoxic. actives 1.6% (n = 360,000);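 also: NT is the 2HG producing partner of a matched IDH1 knockdown line; potency is read from the fitted curve at half-maximal effect; 0% = DMSO-treated cells and -100% = media-only wells without cells; nearly all actives have a fitted effect of over 55% in size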
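HT-1080-NT fibrosarcoma cells (2HG-overproducing), 750 cells/well in RPMI with 5% FBS, dosed after 2 h and incubated 48 h at 37C. CellTiter-Glo luminescence normalized to DMSO and no-cell wells; concentration-response curves fitted and classed.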
HepG2 viability: qHTS for Inhibitors of TGF-b: Cytotox Counterscreen; Potency, µM (series often up to 46.1 µM), inactives show at the top dose activity change, negative = cytotoxicity, usual class: cytotoxic; AID 588856, 2011; HepG2 CAGA-GFP viability, ATP luminescence, 18 h; actives 0.76% (n = 410,000); also: potency is read from the fitted curve at half-maximal effect
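HepG2 CAGA-GFP cells (1000/well, DMEM with 1% FBS) received compound, then TGF-beta at 500 pg/mL final, and were incubated 18 hours at 37 degrees C. Viability was read by CellTiter-Glo luminescence. Media-only wells were set as complete cell-killing and DMSO as no toxicity.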
HT1080 IDH1KD tx: qHTS for induction of synthetic lethality in tumor cells producing 2HG: qHTS for the HT-1080-IDH1KD cell line. AID 686971, 2013. actives 2% (n = 360,000). Potency, µM (series often up to 46.1 µM), for inactives: at the top dose activity, negative = toxicity, usual class: cytotoxic. HT-1080 IDH1 knockdown viability, ATP luminescence, 48 h;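 also: potency is read from the fitted curve at half-maximal effect; 0% = DMSO wells and -100% = cell-free medium wells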
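Cytotoxicity counter-line: IDH1KD HT-1080, 48 h, CellTiter-Glo. Curves classed by r2, magnitude and activity.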
Giardia killer: Small Molecules that selectively kill Giardia lamblia: qHTS. activity change, % at 7.66 µM, hits read low. Giardia lamblia trophozoite viability. actives 0.15% (n = 340,000); in the data active = activity change below about -80%; inconclusive = between about -30% and that limit;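 also: parasites exposed to compound for two days anaerobically before the ATP read; % is scaled to controls: 0 for no effect and ±100 for the full control effect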
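Luminescence from cellular ATP indicates surviving trophozoites (100 cells/well) following 48 hrs anaerobic compound treatment at 37 deg C; signal develops 15-30 min at room temperature.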
Numbers without * were called inactive; ? = inconclusive; . = no result given; ! = a repeat was not active; [ ] = remark or other dose. Unless noted, calls follow the shape of the dose curve; as a rule, active = well fitted curve in the direction sought with a large enough effect; inconclusive = small, poorly fitted or top-dose-only effect, or another doubt; inactive = no such curve, though single readings can be large; an effect the other way counts as inactive or inconclusive.

SMILES | TGFb inhibitor | IL1B secr inh | HT1080NT lethal | HepG2 viability | HT1080 IDH1KD tx | Giardia killer
C=CCn1c(O)c(C(CC)=NCc2ccc3c(c2)OCO3)c(=O)[nH]c1=O | -26% | . | -24% | -40% | -20% | 0
O=C(Cn1c2c(c(-c3ccccc3Cl)cc1=O)CCC2)N1CCC2(CC1)OCCO2 | 3% | 10 | -4% | 1% | 1% | -2
CN(C)c1ccc(C(=O)c2ccc(N(C)C)cc2)cc1 | 3% | 27 | 7.1µM* | -22% | 2.5µM* | 5
C=C(C)C(Cc1c(OC)ccc(C(=O)/C=C/c2ccc(O)cc2)c1O)OO (centres undefined) | ? | -70* | -3% | -79% | -6% | -20
CCc1cccc(CC)c1NC(=O)Cn1c(-c2ccc(F)cc2)noc1=O | -18% | 0 | -1% | -18% | 15% | 15
O=C1NC(=O)C2(Cc3ccccc3N3CCOCC32)C(=O)N1c1ccccc1 (centres undefined) | -9% | 36 | ? | 13% | 18µM* | -10
O=C(C1CC(c2ccc(Cl)c(Cl)c2)=NO1)N1CCC2(CC1)OCCO2 (centres undefined) | 0% | -71* | -2% | -1% | -4%[9.24 µM] | -1
CNC(=O)Nc1ccc(C(=O)N/N=C\C23CC[C@@H](O)CC2(O)CC[C@@H]2[C@@H]3CCC3(C)C(C4=CC(=O)OC4)CCC23O)cc1 (some centres undefined) | -3% | 30 | ? | -30% | ? | 9
COC(=O)C1=C(c2ccc(Cl)c(C(F)(F)F)c2)C[C@@H]2CC[C@H]1N2C(=O)NCc1ccco1 | ? | -65* | 0% | -5% | -7% | -8
CNC(C)(C)Cc1ccccc1 | 3% | 4 | 23% | -4% | 6% | 5
COC(=O)C1=C(c2ccc(Cl)c(C(F)(F)F)c2)C[C@@H]2CC[C@H]1N2C(=O)NCCOc1ccccc1 | ? | -81* | ? | -23% | -14% | 9
CCN(C(=O)COC(=O)Cc1ccccc1)c1c(N)n(Cc2ccccc2)c(=O)[nH]c1=O | 15% | 2 | 5% | -1% | 4% | 3
Cc1ccc(/C=C/C2=NN(Cc3ccc(Cl)c(Cl)c3)C(=O)CC2)cc1 | 11µM* | 2 | 1% | -18% | -1%[9.24 µM] | -23
O=C(Nc1ccc(Br)cc1)c1nn(C23CC4CC(CC(C4)C2)C3)cc1Br | ? | 20 | 4% | -4% | 8% | -4
c1ccc(-n2ccnc2)cc1 | 10% | 19 | 26% | -2% | 4% | 15
CCOc1cc(CNCCc2cccc(F)c2)ccc1OC | 10% | -9 | -13% | -13% | -8% | 17
COc1ccccc1N=Cc1c(O)n(C)c(=O)n(C)c1=O | -15% | 9 | 0% | -11% | 3% | 0
N#Cc1c(N)nc(SCc2ccncc2)c(C#N)c1-c1cccs1 | ? | -51* | ? | -24% | ? | 6
COc1cc([N+](=O)[O-])c2ncccc2c1[N+](=O)[O-] | 1% | -117* | 15µM* | -69% | 7.3µM* | .
CCC(C)NC(=O)CN1C(=O)CN=C(c2ccccc2)c2ccccc21 (centres undefined) | 2% | -13 | ? | -18% | 21% | 18
CC(=O)Nc1ccc(OCCF)cc1 | -2% | -9 | 1% | 1% | 12% | 1
CN1CC=C2C(C#N)=C(N)C(C#N)(C#N)C(c3ccncc3)C2C1 (centres undefined) | 24% | -4 | 2% | -17% | 11% | -20
CC(Cl)(Cl)/C(=N/P(=S)(N1CCOCC1)N1CCOCC1)N1CCOCC1 | -13% | 12 | 13% | -1% | 8% | -17
CN1CC[C@@]2(C)c3cc(O)ccc3N(C)[C@@H]12 | ? | -26 | 23µM* | 18µM*! | ? | 4
Cc1cccc(CN2C(=O)CN=C(c3ccccc3)c3ccccc32)c1 | -23% | . | . | -1% | . | .
SMILES | TGFb inhibitor | IL1B secr inh | HT1080NT lethal | HepG2 viability | HT1080 IDH1KD tx | Giardia killer
COP(=S)(OC)SCn1nnc2ccccc2c1=O | 16% | -93* | . | -15% | . | -6
Clc1ccc(COC(Cn2ccnc2)c2ccc(Cl)cc2Cl)cc1 (centres undefined) | ? | 0 | ? | -95% | 15µM* | 3
Cn1c(=O)oc2cc(NC(=O)CCl)ccc21 | ? | -80* | ? | -73% | ? | 7
COc1cccc(C2CC3C(=O)C=CC2N3Cc2ccccc2)c1 (centres undefined) | 0% | ? | -23% | -18% | -26% | -5
CC(C)OP(=O)(OC(C)C)C(NCc1ccccc1)c1ccccc1 (centres undefined) | -3% | -19 | 1% | -26% | 1% | 20
CN(C)c1ccc(/C=C/C=C2/C(=O)NC(=O)N(c3ccccc3)C2=O)cc1 | -13% | -107* | 4.6µM* | 4% | 6.5µM* | 4
COc1ccc(C(=O)C2CCCN(CCc3ccccc3)C2)cc1OC (centres undefined) | 2% | -3 | -20% | -18% | -9% | .
CN1C(=O)C(C2c3ccccc3C(=O)N2Cc2ccccc2)C(=O)N(C)C1=O (centres undefined) | 12% | 53 | 19% | 60% | 17% | -2
Oc1cccc2cccnc12 | 3.5µM* | . | . | 5.6µM* | . | -13
CCC(C)N1C(=O)/C(=C\c2ccc(N3CCCCCC3)cc2)C(=O)NC1=S (centres undefined) | 4% | -1 | -4% | -2% | 16% | 30
COC1C(O)C(C)OC(OC2C(Oc3cccc4c(O)c5c(=O)oc6ccc(C)c7c(=O)oc(c34)c5c67)OC(C)C(O)C2O)C1O (centres undefined) | 3% | -100* | ? | 6% | ? | 4
Cc1cccc(CN2C(=O)CN=C(c3ccccc3)c3cc(Cl)ccc32)c1 | 16µM* | . | . | -41% | . | .
O=c1oc2ccccc2n1CSC1=NCCS1 | ? | -107* | ? | -27% | ? | -24
CCOP(=S)(OCC)N1CC1 | -19% | -4 | -2% | 3% | -1% | 1
